# The campaign covered roughly 300,000 compounds. About 5,400 (1.8%) were called active. A call without a number means that no potency is given here. Not shown: some 28% with an inconclusive outcome. Calls come from the whole dose curve; tested in HEK293 cells. The sample as a whole holds a higher share of actives than the screen did.
# Assay: qHTS for inhibitors of binding or entry into cells for Marburg Virus
# Settings: Marburg virus pseudotyped entry inhibition, cell reporter; series mostly up to 37.8 µM
# Potency is the fitted concentration of half-maximal effect.
row,Compound,Potency
1,Cc1ccc(CNC(=O)c2c(-c3ccccc3)noc2C)cc1,inactive
2,CSc1nc(-c2ccccc2)nc(C(Cl)Cl)n1,3.55 µM (active)
3,CCOc1ccc(CCNC(=O)CSc2cc(=O)n(C)c3ccc(Cl)cc23)cc1OCC,inactive
4,COc1cccc2sc(N(CCCN(C)C)C(=O)C(c3ccccc3)c3ccccc3)nc12,10 µM (active)
5,S=c1[nH]nc(-c2ccco2)n1/N=C/c1ccccc1,inactive
6,Cc1ccc(NNC(=O)c2c(F)cccc2Cl)cc1Cl,inactive
7,Nc1ncnc2c1cnn2C1CC(O)C(CO)O1 (configuration not stated),inactive
8,COc1ccccc1CNC(=O)c1ccc(N(C)S(=O)(=O)c2ccc(C)cc2)cc1,inactive
9,CC(NC(=O)c1cccc(S(=O)(=O)N2CCc3ccccc3C2)c1)c1ccco1 (configuration not stated),inactive
10,COc1cccc(N(CC(=O)NC2CCCCCC2)S(=O)(=O)c2ccccc2)c1,inactive
11,CCOc1ccc(CCNC(=O)Cn2nc(CC)n3c(cc4sc(CC)cc43)c2=O)cc1OCC,inactive
12,O=C(CSc1nc(C2CC2)nc2ccccc12)Nc1cccc(O)c1,inactive
13,O=C(Nc1c(Br)cc2c(c1Br)Cc1cc([N+](=O)[O-])ccc1-2)C(Cl)Cl,inactive
14,O=C(OCCOc1ccccc1F)c1cc(S(=O)(=O)N2CCOCC2)ccc1F,inactive
15,COCC(=O)Nc1ccc(Br)cc1,inactive
16,Cc1cc(C)nc(N2CCC(C(=O)Nc3ccc4c(c3)OCCO4)CC2)n1,inactive
17,O=C(Cc1ccc(S(=O)(=O)N2CCOCC2)s1)NCCOc1ccccc1F,inactive
18,Cc1cc(C)c2cc(CN(Cc3nnnn3Cc3ccc(F)cc3)C3CCCC3)c(=O)[nH]c2c1,inactive
19,CCOC(=O)C1CCN(c2nc3ccccc3nc2[C@@H](C#N)C(=O)OC(C)C)CC1,inactive
20,CCOc1ccc(S(=O)(=O)N2CCN(C(=O)c3oc4ccccc4c3C)CC2)cc1,inactive
21,CC(=O)c1cc2c(cc1NC(=O)Cn1nc(-c3ccc(F)cc3)ccc1=O)OCO2,10 µM (active)
22,NS(=O)(=O)c1ccc(NC(=O)COC(=O)c2c3c(nc4ccccc24)/C(=C\c2ccc4c(c2)OCO4)CCC3)cc1,11.6 µM (active)
23,S=C(NCCc1ccccc1)Nc1ccccc1,inactive
24,CCc1ccc2oc(-c3ccc(N)cc3)nc2c1,5.17 µM (active)
25,Cc1ccc(-c2cn3cc(C)ccc3n2)cc1,0.316 µM (active)
26,Cn1c(=O)c2c(nc(NCCc3ccccc3)n2Cc2ccccc2Br)n(C)c1=O,inactive

row,Compound,Potency
1,COc1cccc(-c2nnc(NC(=O)c3ccc(S(=O)(=O)N(CC(C)C)CC(C)C)cc3)o2)c1,1.26 µM (active)
2,CC(=O)c1cc2c(cc1NC(=O)CN1CCCCCC1)OCO2,inactive
3,Cc1cc(NC(=O)CSc2nnnn2-c2ccc(F)cc2)no1,inactive
4,Cc1cc(Nc2ccccc2)nc(N)n1,inactive
5,COc1ccc(Cl)cc1NC(=O)c1cccc(N2C(=O)C3CC=CCC3C2=O)c1 (configuration not stated),inactive
6,c1ccc(-c2nnc(N3CCOCC3)c3ccccc23)cc1,inactive
7,CC1(C(=O)NNC(=S)NCC2CCCO2)CC1(Cl)Cl (configuration not stated),inactive
8,COc1cccc([C@@H]2Oc3ccc(OC)cc3C(=O)[C@@H]2OC(=O)Nc2cc(OC)c(OC)c(OC)c2)c1,inactive
9,COCCOC(=O)C1=C(C)NC(=O)CC1c1cc2c(cc1Br)OCO2 (configuration not stated),inactive
10,Cc1ccc(-c2nn(-c3ccc(F)cc3)cc2C(=O)NCC(c2cccs2)N2CCOCC2)cc1 (configuration not stated),inactive
11,COc1cccc(NC(=O)C/C(C)=N/NC(=O)C2CCCCC2)c1,inactive
12,COC(=O)C(C)Sc1nc2c(c(=O)n(C)c(=O)n2C)n1Cc1cccc(C)c1 (configuration not stated),inactive
13,COC(=O)CC=C[C@@H](C)[C@H](NC(=O)OCC(Cl)(Cl)Cl)c1ccc2ccccc2c1,inactive
14,CSc1ccc(S(=O)(=O)N2CCC(C(=O)NCc3ccncc3)CC2)cc1,inactive
15,OCc1ccc(-c2ccccc2)c(-c2ccccc2)c1,inactive
16,Cc1cccc2cc(CN(Cc3nnnn3Cc3ccccc3)C3CCCC3)c(=O)[nH]c12,16.4 µM (active)
17,CC1CCCCC1NC(=O)c1cn(C)c2ccc(S(=O)(=O)N3CCOCC3)cc2c1=O (configuration not stated),inactive
18,CCc1ccc(NC(=O)CN2C(=O)C(c3ccccc3)=NC23CCCCCC3)cc1,inactive
19,Cc1nn(-c2ccccc2)c2c1[C@@H](c1ccc(F)cc1F)C(C#N)=C(N)O2,inactive
20,CCOc1ccc(NC(=O)CN2CCN(CC(=O)Nc3ccc(OC)cc3)CC2)cc1,inactive
21,Cc1cccc(C(=O)OC(C)C(=O)NC2CCCc3ccccc32)c1O (configuration not stated),inactive
22,CC(=O)c1c(C)[nH]c(C(=O)OCC(=O)Nc2cc(S(=O)(=O)N3CCCCC3)ccc2C)c1C,9.2 µM (active)
23,Cc1cc(N/N=C\c2ccc(Br)cc2)nc(-n2nc(C)cc2C)n1,2.24 µM (active)
24,COC(=O)CC(CC(=O)OC)n1cccc1,inactive
25,CCOC(=O)c1c(-c2cccc(C)c2)csc1NC(=O)c1c(-c2ccccc2)noc1C,0.316 µM (active)
26,Cc1ccc(OCC(=O)Oc2ccccc2[N+](=O)[O-])cc1,inactive
